# Measured values as given in PubChem BioAssay (NCI).
# The panel holds about 83,000 compounds, 20% with a hit somewhere; the sample as a whole holds those more often.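 Cells were grown in 96-well plates and exposed to the test compound at a single concentration for 48 hours; results are reported as percent growth, with values below 10 considered active.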 A number with no mark means an inactive call.
# Test system: NCI-H322M lung
# Test: NCI-60 one-dose screen, 48 h (100 = growth as untreated, 0 = no growth, -100 = all killed)
# Settings: 10 µM unless noted
row,Compound,growth
1,CCN1CCN(C(=O)[C@]23CCC(C)(C)C[C@@H]2C2=CC[C@@H]4[C@@]5(C)C/C(=C/c6ccncc6)C(=O)C(C)(C)[C@@H]5CC[C@@]4(C)[C@]2(C)CC3)CC1,27%
2,COc1ccc(/C=C(\C#N)c2cc3ccccc3n2S(C)(=O)=O)cc1,99.6%
3,Cc1ccc(S(=O)(=O)Nc2ccc(-c3cc(-c4cccc(F)c4)c(C#N)c(=O)[nH]3)cc2)cc1,90%
4,N#CC1=C(N)Oc2c(c(N)nn2-c2ccccc2)C1c1ccc(Cl)cc1 (stereo unspecified),101%
5,C=C(C)[C@@H]1CC[C@]2(CN)CC[C@]3(C)[C@H](CC[C@@H]4[C@@]5(C)CCC(=O)NC(C)(C)[C@@H]5CC[C@]43C)[C@@H]12,89.1%
6,CC1(C)[C@@H](O)CC[C@]2(C)[C@H]3CC[C@@H]4[C@H]5[C@H](C(=O)/C=C/c6ccc(C(F)(F)F)cc6)CC[C@]5(CO)CC[C@@]4(C)[C@]3(C)CC[C@@H]12,80.7%
